Tests used:
Conditions in all cases: concentration: 1 μM,replicates: in singlicate; n = 1
PIK3C2G = tested on: PIK3C2G
PIK3CA = tested on: PIK3CA
PIK3CB = tested on: PIK3CB
PIK3CD = tested on: PIK3CD
PIK3CG = tested on: PIK3CG
PIK4CB = tested on: T1, PIK4CB
T1 construct: gene PI4KB

PIKFYVE = tested on: PIKFYVE
PIM1 = tested on: PIM1
PIM2 = tested on: PIM2
PIM3 = tested on: PIM3
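Note: KINOMEscan kinase panel screen.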

Row | SMILES | %Inh (PIK3C2G) [%] | %Inh (PIK3CA) [%] | %Inh (PIK3CB) [%] | %Inh (PIK3CD) [%] | %Inh (PIK3CG) [%] | %Inh (PIK4CB) [%] | %Inh (PIKFYVE) [%] | %Inh (PIM1) [%] | %Inh (PIM2) [%] | %Inh (PIM3) [%]
1 | C[C@@H]1CNc2c(sc3ccc4nc(-c5ccncc5)ccc4c23)C(=O)N1 | 2 | 0 | 0 | 0 | 0 | 0 | 52 | 44 | 69 | 93.1
2 | Cc1n[nH]c2cc(Nc3ccnc(Nc4cccc(CN5CCOCC5)c4)n3)ccc12 [GW682569] | 0 | 3 | 7 | 9 | 6 | 81 | 23 | 0 | 0 | 0
3 | NC(=O)Nc1sc(-c2ccc(F)cc2)cc1C(N)=O [GW789449] | 19 | 0 | 0 | 30 | 1 | 18 | 22 | 0 | 0 | 0
4 | CC(C)S(=O)(=O)N1CCN(Cc2ccc3c(c2)nc(NC(=O)c2ccsc2)n3C[C@H](O)c2ccccc2)CC1 [GW635815] | 0 | 0 | 0 | 21 | 0 | 0 | 0 | 8 | 0 | 7
5 | CCNCC(Cc1ccccc1)NC(=O)c1cc(Br)c(-c2ccnc3[nH]ccc23)s1.Cl.Cl (stereo not shown) [GSK1383280] | 0 | 0 | 0 | 0 | 0 | 12 | 0 | 22 | 0 | 5
6 | Cn1ccc2ncnc(Oc3ccc(NC(=O)Nc4cccc(C(F)(F)F)c4)c(F)c3)c21 | 0 | 0 | 0 | 0 | 0 | 0 | 13 | 19 | 0 | 8
7 | OCCn1cc(-c2cnc3nnn(Cc4ccc5ncccc5c4)c3n2)cn1 | 0 | 0 | 0 | 0 | 0 | 0 | 40 | 1 | 0 | 10

From paper PMC5540273 (PLoS ONE, 2017)
